These results are taken from PubChem BioAssay (NCATS).

The structures appear in SMILES notation. “And” between values parts separate entries of the source, which are not always exact repeats. Equal entries are not always repeated. Values without a mark were called inactive. Inconclusive results are not listed. Some structures have more than one record in an assay (separate samples or runs), and their calls can disagree. The source made the active and inactive calls. Unless noted, calls come from the whole dose curve; as a rule, active = well fitted curve in the direction sought with a large enough effect; inconclusive = small, poorly fitted or top-dose-only effect, or another doubt; inactive = no such curve, though single readings can be large; an effect the other way counts as inactive or inconclusive.

One assay concerns Tov112D. Put plainly: Primary qHTS to identify gynecologic anti-cancer compounds using libraries of approved drugs and bioactive compounds (AID 1345084). Note: nearly all actives have a fitted effect of over 55% in size. Note: potency is the fitted concentration of half-maximal effect. The note with it: Gynecologic cancer cell panel viability, ATPlite luminescence, 48 h; series mostly up to 57.5 µM. The gist of the method: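 Five-point cytotoxicity, 48 h drug exposure at 37 C, 5% CO2, on cells seeded 16 h beforehand. ATP content read by ATPlite luminescence.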

A short description of assay [1]: Drug repurposing screens with cells derived from glioblastoma tumor samples (AID 1345199). For activity, negative = cell killing: % is set by controls: 0 for no effect and ±100 for the full control effect. Note: nearly all actives have a fitted effect of over 40% in size. Note: potency is the fitted concentration of half-maximal effect. To be noted: GBM patient neurospheres viability, ATP luminescence, 48 h. In outline: (§1)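 Four patient lines of CD133+ GBM neurospheres were screened at several concentrations; hits were retested in those lines plus three slower-growing GBM lines, using 48-hour treatment and ATP-based viability.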

The subject of the next assay is astro. Described as above. The note with it: viability, ATP luminescence, 48 h; series mostly up to 45.9 µM. In outline:
as §1

The target in assay [2] is Nuclear receptor subfamily 1 group I member 2 (Rattus norvegicus) (UniProt Q9R1A7). Put plainly: qHTS assay for small molecule activators of the rat pregnane X receptor (rPXR) signaling pathway (AID 651751; call rule not given here; note: 0% is about no effect). To be noted: rPXR reporter cells, luciferase (One-Glo), 24 h.
Sequence of Nuclear receptor subfamily 1 group I member 2 (Rattus norvegicus) (Q9R1A7 whole entry, looked up): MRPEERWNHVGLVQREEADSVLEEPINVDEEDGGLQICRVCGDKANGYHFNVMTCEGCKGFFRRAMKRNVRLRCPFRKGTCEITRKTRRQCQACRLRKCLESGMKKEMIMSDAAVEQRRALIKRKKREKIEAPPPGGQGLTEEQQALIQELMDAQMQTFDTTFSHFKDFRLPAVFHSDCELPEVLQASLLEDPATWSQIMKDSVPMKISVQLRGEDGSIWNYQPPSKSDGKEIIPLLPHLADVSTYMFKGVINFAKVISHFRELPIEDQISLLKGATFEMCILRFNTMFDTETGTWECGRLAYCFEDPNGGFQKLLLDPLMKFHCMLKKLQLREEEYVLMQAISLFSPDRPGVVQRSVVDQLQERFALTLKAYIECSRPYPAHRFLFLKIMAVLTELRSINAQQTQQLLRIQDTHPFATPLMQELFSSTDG
The nature of assay [3]: qHTS assay to identify inhibitors of the type 1 interferon - major histocompatibility complex class I in skeletal muscle: Counter screen cell viability and HiBit confirmation (AID 1347412). Note: potency is the fitted concentration of half-maximal effect; nearly all actives have a fitted effect of over 60% in size. To be noted: iHSKM muscle cells + IFN-b, HiBiT or CellTiter-Glo, 24 h. The gist of the method:
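Luminescence read-out: Nano-Glo HiBiT lytic signal from C-terminally HiBiT-tagged HLA-B in CRISPR-edited human myoblasts, plus CellTiter Glo ATP as viability counter screen. IFN-beta 4.0 ng/ml; 24 hrs treatment at 37 C, 5% CO2.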

The nature of assay [4]: qHTS assay for small molecule activators of the human pregnane X receptor (PXR) signaling pathway (AID 720659; call rule not given here; note: 0% is about no effect).
Setting [5] is: at 108 µM (top of the series), tumour line B.
Where [6] appears, read: at 45.9 µM (top of the series), tumour line B.
[7] abbreviates: at 45.9 µM (top of the series), tumour line D.
Setting [8] is: at 46 µM (top of the series), tumour line A.
Where [9] appears, read: at 108 µM (top of the series), tumour line D.
Where [10] appears, read: at 21.2 µM (top of the series), tumour line B.
Where [11] appears, read: at 21.2 µM (top of the series), tumour line D.

As to `COc1cc(C[C@@H](C)N)c(OC)cc1Br`, the Potency entry in the assay on Tov112D and in the assay with astro was “inactive” throughout. For the same molecule, the activity, negative = cell killing in assay [1] (setting [5]) is -21.6%. In addition, the Potency in assay [1] (tumour line A) was 35.5 µM (active).

`CCOC(=O)NC(C)(C)Cc1ccc(Cl)cc1`: the Potency entry in the assay on Tov112D and with astro was “inactive” in each case. Further, the activity, negative = cell killing was 0.659% in assay [1] (setting [6]) and -16.7% in assay [1] (setting [7]).

As to `Cc1cccc(Cc2cnc[nH]2)c1C`, the Potency entry in the assay with Tov112D and in the assay on astro was “inactive” in each case. Further, the activity, negative = cell killing in assay [1] (setting [6]) is -15.8%; in assay [1] (setting [7]) it was -4.57%. Further, the Potency in assay [1] (tumour line A) is 35.5 µM (active).

For the molecule `CCC1(CC)C(=O)NC(=O)NC1=O`, the Potency entry in the assay with Tov112D and with astro was “inactive” each time. In addition, the activity, negative = cell killing in assay [1] (setting [6]) is 3.52%; in assay [1] (setting [7]), -15.8%; in assay [1] (setting [8]), -22.6%.

In the case of `CC(Cc1ccc2c(c1)OCO2)NO` (stereo unspecified), the Potency result in the assay with Tov112D and in the assay with astro was “inactive” throughout. The results for the activity, negative = cell killing in assay [1] (setting [5]) and in assay [1] (setting [9]) were -8.99% and -8.83%, respectively.

Regarding `OC(O)C(Cl)(Cl)Cl`, the Potency entry with Tov112D and with astro was “inactive” in each case. The values for the activity, negative = cell killing in assay [1] (setting [6]), in assay [1] (setting [7]) and in assay [1] (setting [8]) were -7.9%, -0.425% and -19%, respectively.

Take `CC(C)=C[C@@H]1[C@@H](C(=O)OCc2coc(Cc3ccccc3)c2)C1(C)C`: the Potency result in the assay on Tov112D and in the assay on astro was “inactive” throughout. Moreover, the activity, negative = cell killing in assay [1] (setting [6]) was -21%; in assay [1] (setting [7]), -13.8%.

On to `CN1C(=O)CN=C(c2ccccc2)c2cc([N+](=O)[O-])ccc21`, for which the Potency entry in the assay on Tov112D and in the assay on astro was “inactive” in each case. The activity, negative = cell killing in assay [1] (setting [6]) was 1.05%; in assay [1] (setting [7]), -22.1%; in assay [1] (setting [8]), -31.9%.

For the molecule `NC(=O)CN1CCCC1=O`, the Potency result with Tov112D and in the assay on astro was “inactive” throughout. Further, the activity, negative = cell killing in assay [1] (setting [10]) is -8.16%; in assay [1] (setting [11]), -13%; in assay [1] (at 21.3 µM (top of the series), tumour line A), -16.4%.

For `Oc1c(Br)cc(Br)cc1Br`, the Potency result in the assay with Tov112D was “inactive”. For the same molecule, the activity, negative = cell killing in assay [1] (setting [6]) was -7.26%; in assay [1] (setting [7]), 14.2%; in assay [1] (setting [8]), -28%. In assay [2], the max response was 8.69% and -3.29%.

For the molecule `CNC(C)Cc1ccccc1OC` (stereo unspecified), the Potency result in the assay with Tov112D and in the assay with astro was “inactive” each time. Also, the activity, negative = cell killing was -11.6% in assay [1] (setting [6]), -21% in assay [1] (setting [7]) and -24.5% in assay [1] (setting [8]).

Regarding `O=C(NC(=O)c1c(F)cccc1F)Nc1cc(Cl)c(OC(F)(F)C(F)C(F)(F)F)cc1Cl` (stereo unspecified), the Potency entry with Tov112D and with astro was “inactive” each time. Moreover, the activity, negative = cell killing in assay [1] (setting [6]) is -8.74%; in assay [1] (setting [7]), -27.5%. Moreover, the Potency in assay [1] (tumour line A) was 7.94 µM (active). In addition, in assay [2], the max response was 0.749%.

In the case of `C[C@@H]1CN(C2CCC(C#N)(c3ccc(F)cc3)CC2)CC[C@]1(C(=O)O)c1ccccc1` (stereo partly specified), the Potency entry with Tov112D and in the assay with astro was “inactive” each time. Also, the values for the activity, negative = cell killing in assay [1] (setting [10]) and in assay [1] (setting [11]) were -8.19% and -4.39%, respectively.

Regarding `C[C@H]1CNCCc2ccc(Cl)cc21`, the Potency result in the assay on Tov112D and in the assay on astro was “inactive” throughout. Moreover, the activity, negative = cell killing in assay [1] (setting [6]) was -18.8%; in assay [1] (setting [7]), -14.1%. The Potency in assay [1] (tumour line A) was 11.2 µM (active).

As for `CCCOC(=O)Cc1ccc(OCC(=O)N(CC)CC)c(OC)c1`, the Potency entry with Tov112D and with astro was “inactive” throughout. The activity, negative = cell killing in assay [1] (setting [6]) is -0.689%; in assay [1] (setting [7]) it was -1.94%; in assay [1] (setting [8]), -27.4%.

With `CN(C)CCc1c[nH]c2ccccc12`, the Potency entry in the assay on Tov112D and with astro was “inactive” throughout. For the same molecule, the activity, negative = cell killing is -3.73% in assay [1] (setting [5]) and -2.02% in assay [1] (setting [9]).

In the case of `CC1=C2[C@H]3OC(=O)[C@@H](C)[C@@H]3CC[C@@]2(C)C=CC1=O`, the Potency entry in the assay on Tov112D and with astro was “inactive” throughout. Also, the figures for the activity, negative = cell killing in assay [1] (setting [6]), in assay [1] (setting [7]) and in assay [1] (setting [8]) were -4.49%, -15.5% and -23.4%, respectively.

Regarding `CC(C)[N+](C)(CCC(C(N)=O)(c1ccccc1)c1ccccc1)C(C)C`, the Potency entry in the assay with Tov112D and with astro was “inactive” in each case. The activity, negative = cell killing in assay [1] (setting [10]) is -18%; in assay [1] (setting [11]), -25.8%.

Take `OC(c1ccccc1)(c1ccccc1)C1CCNCC1`: the Potency result in the assay with Tov112D and in the assay with astro was “inactive” throughout. The activity, negative = cell killing in assay [1] (setting [10]) was -16.1%; in assay [1] (setting [11]), -0.163%.

Take `N#Cc1nn(-c2c(Cl)cc(C(F)(F)F)cc2Cl)c(N)c1S(=O)C(F)(F)F` (stereo unspecified): the Potency result in the assay with Tov112D is “inactive”. Moreover, in assay [1] (setting [6]), the activity, negative = cell killing is -25.5%. Also, the max response in assay [2] was -15%.

On to `Cc1ccc([N+](=O)[O-])[c]2c1[O][Hg]2`, for which the Potency in the assay on Tov112D was 5.62 µM (active); in assay [3] (HiBiT), 6.25 µM (active); in assay [3] (Viability) it was 14 µM (active).

In the case of `CN1[C@@H]2CC[C@H]1CC(OC(=O)c1cc(Cl)cc(Cl)c1)C2` (stereo partly specified), the Potency result in the assay with Tov112D and with astro was “inactive” in each case.

Turning to `CC(CC(C#N)(c1ccccc1)c1ccccc1)N(C)C` (stereo unspecified), the Potency result in the assay with Tov112D and with astro was “inactive” each time.

With `CCC1(c2cnc[nH]2)Cc2ccccc2C1`, the activity, negative = cell killing in assay [1] (setting [7]) is -24.8%.

For the molecule `CNC(=O)Oc1cccc2ccccc12`, the Potency result in the assay with Tov112D is “inactive”. Moreover, the Potency in assay [1] (tumour line A) was 35.5 µM (active). For the same molecule, the max response in assay [2] is 5.05% and 2.44%.

As for `NC(=O)OCCCc1ccccc1`, the Potency result with Tov112D and in the assay with astro was “inactive” throughout. Moreover, the activity, negative = cell killing is 0.315% in assay [1] (setting [6]) and -23.1% in assay [1] (setting [7]).

As for `O=c1n(Cl)c(=O)n(Cl)c(=O)n1Cl`, the Potency result with Tov112D is “inactive”. In addition, the activity, negative = cell killing in assay [1] (setting [6]) is -0.787%; in assay [1] (setting [7]), 7.38%. Also, the max response in assay [2] is -5.15%. Further, the outcome in assay [4] was inactive.

With `C[C@@H]1CC[C@H]2[C@@H](C)C(=O)O[C@@H]3O[C@@]4(C)CC[C@@H]1[C@]32OO4`, the Potency entry with Tov112D and with astro was “inactive” each time. Further, in assay [1] (setting [6]), the activity, negative = cell killing is -29.6%.

With `C[C@H](N)[C@H](O)c1ccc(O)c(O)c1`, the values for the activity, negative = cell killing in assay [1] (setting [6]) and in assay [1] (setting [7]) were -8.55% and -15.2%, respectively.
